# Measurements reported in PubChem BioAssay (NCATS).
# Inconclusive results are not listed. Activity calls are given as the source filed them. The call rests on the fitted dose curve; in most records, active means well fitted curve in the direction sought with a large enough effect; inconclusive means small, poorly fitted or top-dose-only effect, or another doubt; inactive means no such curve, though single readings can be large; an effect the other way counts as inactive or inconclusive.
# Key:
# [1] = Quantitative High-Throughput drug screen in 47 multiple myeloma cell lines against the NCATS MIPE library collection: Delta47_JCRB cell viability assay (AID 1918925; further: potency means the concentration at half of the fitted maximal effect; nearly all actives have a fitted effect of over 45% in size)
# Summary of the method: (§1)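 Myeloma cell lines, 500 cells per well, exposed to MIPE 4.0 library compounds for 48 h at 37C, 5% CO2. Viability from ATP by CellTiter-Glo luminescence; normalised to DMSO (100%) and media-only (0%) wells.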
# [2] = Quantitative High-Throughput drug screen in 47 multiple myeloma cell lines against the NCATS MIPE library collection: AMO1_DSMZ cell viability assay (AID 1918927; further: potency means the concentration at half of the fitted maximal effect; nearly all actives have a fitted effect of over 30% in size)
# Summary of the method: as §1
# [3] = Quantitative High-Throughput drug screen in 47 multiple myeloma cell lines against the NCATS MIPE library collection: ARP1_JJKsccF8 cell viability assay (AID 1918928; further: potency means the concentration at half of the fitted maximal effect; nearly all actives have a fitted effect of over 40% in size)
# Summary of the method: (§2)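 Cell viability inhibition in this qHTS is measured via ATP content (CellTiter-Glo) after 48 h drug exposure at 37 °C. Wells hold 500 cells; DMSO-treated wells define 100% and medium-only wells 0%.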
# [4] = Quantitative High-Throughput drug screen in 47 multiple myeloma cell lines against the NCATS MIPE library collection: ARD_JJKsccE7 cell viability assay (AID 1918929; further: potency means the concentration at half of the fitted maximal effect)
# Summary of the method: as §1
# [5] = Quantitative High-Throughput drug screen in 47 multiple myeloma cell lines against the NCATS MIPE library collection: Karpas620_DSMZ cell viability assay (AID 1918959); further: nearly all actives have a fitted effect of over 30% in size; further: potency means the concentration at half of the fitted maximal effect
# Summary of the method: (§3)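 Steps: seed 500 cells per well; pin-transfer MIPE 4.0 library; incubate 48 h at 37C, 5% CO2, humidified; add CellTiter-Glo, 5 min room temperature; read luminescence.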
# [6] = Quantitative High-Throughput drug screen in 47 multiple myeloma cell lines against the NCATS MIPE library collection: KMM1_JCRB cell viability assay (AID 1918960); further: potency means the concentration at half of the fitted maximal effect; nearly all actives have a fitted effect of over 30% in size
# Summary of the method: as §2
# [7] = Quantitative High-Throughput drug screen in 47 multiple myeloma cell lines against the NCATS MIPE library collection: JIM3_ECACC cell viability assay (AID 1918963; further: potency means the concentration at half of the fitted maximal effect; nearly all actives have a fitted effect of over 35% in size)
# Summary of the method: as §3
# [8] = Quantitative High-Throughput drug screen in 47 multiple myeloma cell lines against the NCATS MIPE library collection: JIM1_ECACC cell viability assay (AID 1918964; further: potency means the concentration at half of the fitted maximal effect)
# Summary of the method: as §1
# [9] = Quantitative High-Throughput drug screen in 47 multiple myeloma cell lines against the NCATS MIPE library collection: INA6_PLB cell viability assay (AID 1918965; further: potency means the concentration at half of the fitted maximal effect; nearly all actives have a fitted effect of over 55% in size)
# Summary of the method: (§4)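 CellTiter-Glo luminescence (ATP) after 48 h compound exposure, 37C/5% CO2; 500 cells/well; MIPE 4.0 approved/investigational drugs pinned in; DMSO = 100%, media only = 0% viability.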
# [10] = Quantitative High-Throughput drug screen in 47 multiple myeloma cell lines against the NCATS MIPE library collection: JJN3_DSMZ cell viability assay (AID 1918966; further: potency means the concentration at half of the fitted maximal effect; nearly all actives have a fitted effect of over 50% in size)
# Summary of the method: as §1
# [11] = Quantitative High-Throughput drug screen in 47 multiple myeloma cell lines against the NCATS MIPE library collection: Karpas25_ECACC cell viability assay (AID 1918968; further: potency means the concentration at half of the fitted maximal effect; nearly all actives have a fitted effect of over 35% in size)
# Summary of the method: as §1
# [12] = Quantitative High-Throughput drug screen in 47 multiple myeloma cell lines against the NCATS MIPE library collection: KMS27_JCRB cell viability assay (AID 1918970); further: potency means the concentration at half of the fitted maximal effect; nearly all actives have a fitted effect of over 30% in size
# Summary of the method: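 KMS27_JCRB myeloma cells, 500 per well, exposed 48 h at 37 C, 5% CO2 to MIPE 4.0 compounds. Viability from ATP by CellTiter-Glo luminescence, normalized to DMSO (100%) and medium-only (0%) wells.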
# [13] = Quantitative High-Throughput drug screen in 47 multiple myeloma cell lines against the NCATS MIPE library collection: KMS12BM_JCRB cell viability assay (AID 1918971); further: potency means the concentration at half of the fitted maximal effect; nearly all actives have a fitted effect of over 35% in size
# Summary of the method: as §3
# [14] = Quantitative High-Throughput drug screen in 47 multiple myeloma cell lines against the NCATS MIPE library collection: KMS12PE_JCRB cell viability assay (AID 1918972)
# Summary of the method: as §4
# [15] = Quantitative High-Throughput drug screen in 47 multiple myeloma cell lines against the NCATS MIPE library collection: KMS20_JCRB cell viability assay (AID 1918973); further: potency means the concentration at half of the fitted maximal effect; nearly all actives have a fitted effect of over 45% in size
# Summary of the method: as §1
# [16] = Quantitative High-Throughput drug screen in 47 multiple myeloma cell lines against the NCATS MIPE library collection: Karpas417_ECACC cell viability assay (AID 1918961); conditions: Karpas417 myeloma viability, CellTiter-Glo ATP luminescence, 48 h; viability (% of DMSO): at 45.8 µM (top of the series)
# Summary of the method: as §4
Structure (SMILES),Potency [1],Potency [2],Potency [3],Potency [4],Potency [5],Potency [6],Potency [7],Potency [8],Potency [9],Potency [10],Potency [11],Potency [12],Potency [13],Potency [14],Potency [15],Potency [16]
CC1(C)CC(=O)c2c(C(F)(F)F)nn(-c3ccc(C(N)=O)c(NC4CCC(OC(=O)CN)CC4)c3)c2C1 (configuration not stated),166 nM (active),148 nM (active),235 nM (active),93.5 nM (active),264 nM (active),132 nM (active),148 nM (active),132 nM (active),118 nM (active),132 nM (active),187 nM (active),74.3 nM (active),187 nM (active),132 nM (active),148 nM (active),
CC(C)(C)NC(=O)[C@H]1CN(Cc2cccnc2)CCN1C[C@@H](O)C[C@@H](Cc1ccccc1)C(=O)N[C@H]1c2ccccc2C[C@H]1O,,,,inactive,inactive,,5260 nM (active),inactive,20900 nM (active),,4180 nM (active),,,,,inactive
